The campaign covered roughly 69,000 compounds. About 8,600 (12%) showed an effect of 50% or more. For the sample, strong results were picked, then their nearest neighbours and some compounds at random.

This test relates to Plasmodium berghei. Briefly: Screen against P. berghei liver stage (PbLuc), transformed with Luciferase, at 10uM. Type of test: functional, HepG2. To be noted: tested at 10 uM.
With `Cc1cnn(CC2CCCCN2CC(=O)NCc2ccccn2)c1` (centres undefined), the INHIBITION is listed as -4.74%. As for `O=C(Nc1ccc2c(c1)OCO2)c1ccc(N2CCCC2)nn1`, the figure is 43.8%. To `c1csc(CN2CCCn3cnc(COCC4CC4)c3C2)n1` belongs 37.8%. As for `C[C@@H]1CN(Cc2nc(C(N)=O)no2)CC[C@@]1(O)C1CC1`, the figure is 6.26%; as for `CN1CC2(CCN(C(=O)C3CCC3)CC2)COc2ccccc2S1(=O)=O`, 20.4%. For the molecule `Cn1c(Cn2ccnc2)nnc1C1CCN(C(=O)c2ccoc2)CC1`, the INHIBITION came to -62.8%. For `Cc1cc(CC(C)Nc2nc(C3CCCC3)nc3c2cnn3C)[nH]n1` (centres undefined), the INHIBITION stood at 45.1%. To `O=C(O)c1cc2c(nc1N1CCOCC1)CCN(C1CCOC1)CC2` (centres undefined) belongs -12.1%. As for `CS(=O)(=O)c1cn[nH]c1C1CCCCN1C(=O)Cc1cccnc1` (centres undefined), the figure is -5.71%; as for `COc1cc(N2CC[C@@H]3[C@@H](CC2)OCCN3CC2CC2)ncn1`, 81%. For `CS(=O)(=O)N1CCCC12CCCN(S(=O)(=O)c1cccc(F)c1)C2` (centres undefined), the INHIBITION was -2.35%. To `Cc1nn(C)c2c(NCc3ccc(F)cc3)nc(C3CC3)nc12` belongs 56.9%; to `O=C(Nc1cccc(N2CCCC2)c1)C1CCCN1c1nccs1` (centres undefined), 48.9%; to `O=C(CNC1CCc2ncnn2C1)N(Cc1cccs1)C1CC1` (centres undefined), 27.7%. As for `COc1ccccc1CCNC(=O)N1CCC(n2cncn2)CC1`, the figure is 16.9%.

Turning to `CNC(=O)N1CC[C@@H]2CN(Cc3cccc(Cl)c3)S(=O)(=O)[C@@H]2CC1`, the INHIBITION is recorded as -2.17%. To `Cc1ccc(-c2noc(C3CCN3C(=O)c3ccc(=O)[nH]n3)n2)s1` (centres undefined) belongs 4.505%; to `Cc1nn(C)c(C)c1-c1cnc(C2CCCN(S(C)(=O)=O)C2)cn1` (centres undefined), -6.92%. As for `CN(C)c1nc(N)nc(CN2CCC(c3nc4ccccc4o3)CC2)n1`, the figure is 45.4%. On to `N#Cc1ccc(F)cc1Cn1cnc(C2CCC2)cc1=O`, for which the INHIBITION was -22.3%. As for `CC(=O)N1CCC(N[C@@H]2CC[C@@H]2NS(=O)(=O)c2cccnc2)CC1`, the figure is 46.9%.

As for `c1ccc(NCCn2cc(C3CCCNC3)nn2)cc1` (centres undefined), the INHIBITION was determined as 56.6%. To `CN1CCN(C(=O)Cc2ccc(F)cc2)Cc2cccnc21` belongs -69.9%; to `CC(=O)Nc1ccc(-c2ccccc2NC(=O)CN)cc1`, -17.7%; to `c1ccc(OCCNc2ncnc3sc4c(c23)CCNC4)cc1`, 92.1%. On to `CC(C)Nc1nc2c(c(NC3CC3)n1)CCN(C(=O)C1CCOC1)CC2` (centres undefined), for which the INHIBITION was 34.3%.

For `CN(C)Cc1nn(C)c2c1CCN(C(=O)c1cnccn1)C2`, the INHIBITION is on record as -43.1%. `CC(=O)NCCCNCc1c(C)nn(CC(C)C)c1N(C)C`: the INHIBITION worked out at 61.1%. With `Cn1ccc(C(=O)N2CCCC2c2cc(CO)[nH]n2)n1` (centres undefined), the INHIBITION is on record as 14.385%.

Regarding `c1cnc(N2CCO[C@H]3[C@H](OCC4CCOCC4)CC[C@@H]32)nc1`, the INHIBITION was 21.6%. To `Cc1cnn(CCC(=O)N2CCN(c3ccc(C#N)cn3)CC2)c1` belongs 5.9%; to `O=C(NCc1ccc(OCC2CC2)nc1)c1c(F)cccc1F`, -26.8%. For the molecule `CCc1nnc(CN2CCOC(Cn3cccn3)C2)o1` (centres undefined), the INHIBITION is reported as -5.25%. As for `COC(=O)c1ccc(N(C(=O)c2cc(Cl)ccn2)C(C)C)c(C)c1`, the figure is 19.4%; as for `O=C(CCc1ccccn1)N1CCCN(C(=O)CC2CCCC2)CC1`, 21.5%.

As to `CS(=O)(=O)NC(c1ccccc1)c1ccc2c(c1)CCCO2` (centres undefined), the INHIBITION was found to be -9.98%.

Turning to `NC(=O)C1CN(c2ccc3cc(Br)ccc3n2)CCO1` (centres undefined), the INHIBITION came to 37.1%. Take `c1ccc2sc(N3CCCN(c4ncnc5c4CCNC5)CC3)nc2c1`: the INHIBITION was 74.5%.

In the case of `Cc1ccc(CN2CC[C@H]3OCC[C@@H](C(=O)NCC4CC4)[C@@H]3C2)s1`, the INHIBITION is recorded as 5.96%.

Consider `COc1cc(Cl)ccc1CNC(=O)N1CCC(n2cncn2)CC1`, for which the INHIBITION was 0.411%.

As to `CC(Cc1ccccc1F)NC(=O)CCC1=NC(=C2N=CN=N2)NO1` (centres undefined), the INHIBITION was determined as 60.4%. To `CNC(=O)N1CCOCC1c1c(C)nn(C)c1C` (centres undefined) belongs 28.7%; to `O=C1CC2(CCN(Cc3ccc(Cl)s3)C2)C(=O)N1` (centres undefined), 61.6%; to `CC(C)OCCOCc1cccc(NC(=O)NCc2ccccn2)c1`, 0.139%. As for `CCOCC1(CNCc2cc(O)c3cc(C)ccc3n2)CC1`, the figure is 35.4%; as for `Cc1cccc(C(C(=O)NC(C)(C)CN2CCOCC2)N(C)C)c1` (centres undefined), -17.8%; as for `O=C(NCc1ccoc1)Nc1cc(C(F)(F)F)c[nH]c1=O`, -45.5%. As to `CN(c1ccc(C(=O)NCCCN2CCCCC2)c(Cl)c1)S(C)(=O)=O`, the INHIBITION is on record as 70.4%. With `Cn1c(C2CC2)nc2c1CCN(CC(=O)Nc1ccncc1)C2`, the INHIBITION is -31.5%. For the molecule `COCCN1CCc2cc(C(=O)NCC3CC3)c(NC(C)C)nc2CC1`, the INHIBITION was determined as 51.6%. For `COc1ccc(NC(=O)C2OC(c3cccs3)=NN2C(C)=O)cc1OC` (centres undefined), the INHIBITION was 14.5%.

For the molecule `Cc1csc(N2CCCN(C(=O)CCN3CCCC3=O)CC2)n1`, the INHIBITION stood at -21.8%. `Nc1cnc(-c2ccc(F)cc2Cl)cn1`: the INHIBITION is 38.2%.

As to `CC(C)c1nc(-c2cc(C(=O)NCCN(C)C)c3ccccn23)cs1`, the INHIBITION is -2.41%.

The values are drawn from ChEMBL document CHEMBL4513216, “Probing the Open Global Health Chemical Diversity Library for Multistage-Active Starting Points for Next-Generation Antimalarials” (ACS Infect Dis, 2020).
